# Experiments:
# Format in all cases: functional
# Plasmodium falciparum [1] = assay: GSK_TCMDC: Inhibition of Plasmodium falciparum 3D7 in whole red blood cells, using parasite LDH activity as an index of growth. Test compounds present at 2uM
# Plasmodium falciparum [2] = assay: GSK_TCMDC: Inhibition of Plasmodium falciparum Dd2 in whole red blood cells, using parasite LDH activity as an index of growth. Test compounds present at 2uM
# HepG2 = assay: GSK_TCMDC: Percent inhibition of human HepG2 cell line. Test compounds present at 10uM.
Compound,Inhibition (Plasmodium falciparum [1]) [%],Inhibition (Plasmodium falciparum [2]) [%],Inhibition (HepG2) [%]
CCN1CCN(CCCNc2c3ccc(Cl)cc3nc3ccc(O)cc23)CC1,100,1,32
CC(CN1CCN(C)CC1)C(=O)Nc1cccc(-c2cccc(-c3nc4cc(F)ccc4[nH]3)c2)c1 (stereo not drawn),100,78,23
COc1cc2nc(-c3ccc(Br)cc3)cc(N)c2cc1OC,98,69,90
O=C(NCc1cccc(F)c1)Nc1ccc(-c2ccc(-c3nc4cc(C(F)(F)F)ccc4[nH]3)cc2)cc1,100,24,46
CC(Cc1ccc(NS(=O)(=O)c2ccc(CC(C)NCCc3cccc(Cl)c3)cc2)cc1)NCCc1cccc(Cl)c1 (stereo not drawn),100,38,12
COc1ccccc1N1CCN(Cc2c(O)ccc3cc(Br)ccc23)CC1,89,75,8
CN(C)CCCOC(=O)c1cc2cc(-c3ccccc3)ccc2n1S(=O)(=O)Cc1ccccc1.Cl,100,70,13
N#Cc1ccc(N(CCOc2ccc3c(c2)CCC(=O)N3)Cc2ccccc2C(F)(F)F)cc1C(F)(F)F,98,64,19
CN1CCC(C(=O)Nc2cccc(-c3ccc(-c4nc5cc(C(F)(F)F)ccc5[nH]4)s3)c2)CC1,100,95,29
Cc1ccccc1Nc1nc(Nc2ccccc2)c2ccccc2n1.Cl,100,21,19
Cc1cccc(/C=C/C(=O)NC2CCC(N3CCC(c4ccccc4C)CC3)CC2)c1 (stereo not drawn),92,20,67
Cc1c(CC(=O)NCCC2CCN(CCCCCNC(=O)/C=C/c3ccc(Cl)c(Cl)c3)CC2)sc2ccc(Cl)cc12,92,8,59
CCc1ccc(-n2cc(C(=O)c3cc(Br)ccc3O)cc(C#N)c2=O)cc1,97,30,9
CC1(C)N=C(N)N=C(N)N1c1ccc([N+](=O)[O-])cc1.Cl,93,1,3
Fc1ccc(Nc2ccnc3cc(-c4ccc(CNCCN5CCOCC5)o4)ccc23)c(Cl)c1,100,99,34
CCc1cccc2c(C#N)cn(CC(=O)NCCc3ccccc3)c12,95,64,1
CN1c2ccc([N+](=O)[O-])cc2C(C)(C)C12C=Cc1cc(Br)cc([N+](=O)[O-])c1O2 (stereo not drawn),100,99,0
N=C(N)NC(=O)Nc1ccc(Cl)c(Cl)c1,95,13,29
Br.CCCCCCCNCCNc1cc(C)nc2ccccc12,100,99,58
CCc1cn(C)c2c(N3CCCC3=O)cc(C(=O)N[C@@H](Cc3ccccc3)[C@H](O)CNC3CCCCC3)cc12,97,98,8
O=C(Nc1ccc(S(=O)(=O)N2CCCCC2)cc1)c1cc(-c2cc(Cl)ccc2O)n[nH]1,97,87,36

Compound,Inhibition (Plasmodium falciparum [1]) [%],Inhibition (Plasmodium falciparum [2]) [%],Inhibition (HepG2) [%]
Br.c1ccc(-c2nc(Nc3ccncc3)sc2-c2ccccc2)cc1,97,18,0
CC(C)CC(NC(=O)c1ccc(F)cc1)C(=O)N[C@H](/C=N/N1CCNC1=O)CC(C)C (stereo partly drawn),89,84,0
CCCNCc1c(O)ccc2c(CNCCC)c(O)ccc12.Cl,100,9,24
C=CCn1c(SCC(=O)Nc2cc(Cl)ccc2Cl)nc2sc(C)cc2c1=O,97,96,8
Cl.NC1CCN(Cc2cccc(-c3ccc(-c4nc5cc(C(F)(F)F)ccc5[nH]4)cc3)c2)C1 (stereo not drawn),99,97,21
O=C(NC1CCN(Cc2ccccc2)CC1)c1cc(-c2cccnc2)nc2ccc(Cl)cc12,97,26,0
CC(=O)Nc1cccc(NC(=O)CSc2ccc(-c3nc4ccccc4[nH]3)cn2)c1,97,73,22
Cc1ccc(S(=O)(=O)O)cc1.N=C(N)NCCCC(=O)NCC(N)=O,100,0,20
COc1ccc(NC(=O)[C@H](CC(C)C)Nc2cc(C)nc(NCCc3cccs3)n2)cc1.O=C(O)C(F)(F)F,100,68,5
O=C(Cn1c(CCc2cccc(F)c2F)cc(=O)c2ccccc21)N(CCN1CCCC1)Cc1ccc(-c2ccc(C(F)(F)F)cc2)cc1.O=C(O)C(O)C(O)C(=O)O,99,57,89
CC(C)C[C@H](NC(=O)c1ccc(OCCN2CCOCC2)cc1)C(=O)NC(/C=N/N1CCCC1=O)C(C)C (stereo partly drawn),90,81,3
COc1ccc(NC(=O)[C@H](CC(C)C)Nc2ccnc(NCCc3ccc(F)cc3)n2)cc1.O=C(O)C(F)(F)F,86,22,0
COc1ccccc1-c1cccc2c(NC(=O)Nc3ccc4nccc(N5CCN(C)CC5)c4c3)ccnc12,94,34,3
CN1CCC(NCc2cccc(-c3ccc(S(=O)(=O)NCCN4CCCC4)c(F)c3)c2)CC1.O=C(O)C(F)(F)F,91,0,14
CC(C)(CNC(=O)[C@@H]1CCCN(Cc2ccc(Cl)cc2)C1)c1nc(-c2ccc(Cl)c(O)c2)c(-c2ccncc2)[nH]1.Cl,97,37,66
CCCCCC(C)c1cc(O)c2c(c1)OC(C)(C)C=C2C1=CCN(Cc2ccccc2)CC1 (stereo not drawn),96,96,13
O=C(Nc1ccc(C(F)(F)F)cc1)NC1CCN(c2ccnc3ccccc23)C1.O=C(O)C(F)(F)F (stereo not drawn),100,89,13
Cc1cccc2nc(-c3cccc(-c4cccc(NC(=O)c5cnn6cccnc56)c4)c3)[nH]c12,100,17,14
COc1c(O)cc2oc(-c3ccc(O)cc3)cc(=O)c2c1O [HISPIDULIN],96,0,6
Cc1cc(C)c(NC(=O)NC2CCN(CCCCCNC(=O)/C=C/c3ccc(Cl)c(Cl)c3)CC2)c(C)c1,100,17,30
Oc1ccc2nc(Nc3ccccc3)nc(NCCc3ccccc3)c2c1,100,100,20

Compound,Inhibition (Plasmodium falciparum [1]) [%],Inhibition (Plasmodium falciparum [2]) [%],Inhibition (HepG2) [%]
CNCc1cccc2nc(-c3ccc(Cc4cc(Cl)ccc4OCC(C)C)o3)[nH]c12.Cl,97,23,20
CN(C)c1nc(NCc2ccccc2)nc(N/N=C/c2cc([N+](=O)[O-])ccc2O)n1,100,90,48
Cc1cc(N2CCCC2)nc(Nc2ccc(NC(=O)c3ccccc3C)cc2)n1,100,40,22
CCNc1cc(C(=O)N[C@@H](Cc2ccccc2)[C@H](O)CNC23CCC(CC2)C3)cc(N2CCCCS2(=O)=O)c1.Cl,97,99,22
Cc1nnsc1C(=O)Nc1cccc(-c2cccc(-c3nc4cc(C(F)(F)F)ccc4[nH]3)c2)c1,100,100,70
O=C(O)C(F)(F)F.O=c1cc(N2CCNCC2)c(Cl)nn1Cc1ccc(NS(=O)(=O)c2ccc(Oc3ccccc3)cc2)cc1,100,0,3
CS(=O)(=O)c1ccc(CNCc2cccc(-c3cccc(-c4nc5cc(C(F)(F)F)ccc5[nH]4)c3)c2)cc1.O=C(O)C(F)(F)F,100,96,5
COc1ccc(C=CC(=O)NC(=O)c2ccccc2OC(=O)c2ccccc2)cc1OC,87,90,12
CCN(CC)CCN(Cc1ccc(-c2ccc(C(F)(F)F)cc2)cc1)C(=O)Cn1c(CCc2c(F)ccc(F)c2F)nc(=O)c2ccccc21.O=C(O)C(O)C(O)C(=O)O,98,62,44
Br.CCCCCCn1c2c(c(=N)c3c1CCC3)CCCC2,99,76,31
Cc1noc(-c2ccc(NC[C@@H](C)NC[C@H](O)c3cccc(Cl)c3)cc2)n1,97,84,11
Cc1ccc(NC(=O)c2ccc(CN3CCCN(Cc4cccc(O)c4)CC3)cc2)cc1.O=C(O)C(F)(F)F,90,31,39
COc1ccc2nccc(C(=O)NC3CCC(CCN4CCc5cc(C#N)ccc5C4)CC3)c2c1.Cl (stereo not drawn),97,1,12
Cc1cccc(Nc2nc(N)c3ccccc3n2)c1.Cl,99,49,1
CN1CCN(Cc2cccc(-c3ccc4c(Nc5ccc(Oc6ccccc6)cc5)ccnc4c3)c2)CC1,100,100,41
O=C(O)C(F)(F)F.c1ccc(CCNCc2ccc(-c3cccc(-c4nc5ccccc5[nH]4)c3)cc2)nc1,100,87,36
Brc1ccc(Nc2nc3ccccc3nc2Nc2ccc(Br)cc2)cc1,100,100,18
Cl.O=C(Nc1cccc(-c2nn3ncccc3c2-c2ccnc(Nc3cccnc3)n2)c1)c1c(F)cccc1F,96,70,5
CCCCCn1c(Sc2ccc(C#N)c([N+](=O)[O-])c2)nnc1-c1cccs1,91,38,19
